In PubChem BioAssay (NCATS) one finds Potency data, which are given here for seven compounds.

A short description of test [1]: Quantitative High-Throughput drug screen in 47 multiple myeloma cell lines against the NCATS MIPE library collection: Karpas620_DSMZ cell viability assay (AID 1918959). Further: nearly all actives have a fitted effect of over 30% in size. The method, boiled down: (§1)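 Luminescent ATP measurement with CellTiter-Glo gives viability, scaled between DMSO-only wells (100%) and media-only wells (0%). Cells, 500 per well, faced library compounds for 48 hours at 37C.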

A short description of test [2]: Quantitative High-Throughput drug screen in 47 multiple myeloma cell lines against the NCATS MIPE library collection: KMM1_JCRB cell viability assay (AID 1918960). Further: nearly all actives have a fitted effect of over 30% in size. An outline of the steps:
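Myeloma cells at 500 per well in 1536-well format treated with MIPE 4.0 library by pin transfer for 48 h at 37C, 5% CO2. Viability from ATP luminescence (CellTiter-Glo), normalized to DMSO (100%) and media-only (0%) wells.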

Test [3] can be described thus: Quantitative High-Throughput drug screen in 47 multiple myeloma cell lines against the NCATS MIPE library collection: JIM3_ECACC cell viability assay (AID 1918963; further: nearly all actives have a fitted effect of over 35% in size). An outline of the steps:
as §1

Test [4] can be described thus: Quantitative High-Throughput drug screen in 47 multiple myeloma cell lines against the NCATS MIPE library collection: JIM1_ECACC cell viability assay (AID 1918964). The method, boiled down:
(§2)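 Relative luminescence from CellTiter-Glo served as the viability signal, referenced to DMSO-treated (100%) and cell-free medium (0%) controls. Treatment lasted 48 hours at 37C with 500 cells per well.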

Test [5] in a line: Quantitative High-Throughput drug screen in 47 multiple myeloma cell lines against the NCATS MIPE library collection: INA6_PLB cell viability assay (AID 1918965; further: nearly all actives have a fitted effect of over 55% in size). The method, boiled down: (§3)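 Steps: seed 500 cells per well; pin-transfer MIPE 4.0 library; incubate 48 h at 37C, 5% CO2, humidified; add CellTiter-Glo, 5 min room temperature; read luminescence.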
The nature of test [6]: Quantitative High-Throughput drug screen in 47 multiple myeloma cell lines against the NCATS MIPE library collection: JJN3_DSMZ cell viability assay (AID 1918966; further: nearly all actives have a fitted effect of over 50% in size). The method, boiled down:
as §2

Test [7] is described as follows: Quantitative High-Throughput drug screen in 47 multiple myeloma cell lines against the NCATS MIPE library collection: Karpas25_ECACC cell viability assay (AID 1918968; further: nearly all actives have a fitted effect of over 35% in size). An outline of the steps:
as §2

Test [8] can be described thus: Quantitative High-Throughput drug screen in 47 multiple myeloma cell lines against the NCATS MIPE library collection: KMS27_JCRB cell viability assay (AID 1918970). Further: nearly all actives have a fitted effect of over 30% in size. Conditions: KMS27 myeloma cells, CellTiter-Glo ATP viability, 48 h; viability (% of DMSO): at 45.8 µM (top of the series). An outline of the steps: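 ATP-based viability (CellTiter-Glo luminescence) is measured in cells treated 48 h with approved and investigational drugs at 37 °C. Controls are DMSO-only wells for full viability and media-only wells for none.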
On the technique in general: ATP-based viability assays read luminescence as a measure of living cells.

Test [9] is described as follows: Quantitative High-Throughput drug screen in 47 multiple myeloma cell lines against the NCATS MIPE library collection: KMS12BM_JCRB cell viability assay (AID 1918971). Further: nearly all actives have a fitted effect of over 35% in size. The method, boiled down:
(§4)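 Approved and investigational drugs from MIPE 4.0 were added by pin tool to 500 cells per well. After 48 hours at 37C, ATP-based CellTiter-Glo luminescence indicated remaining viability.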

A short description of test [10]: Quantitative High-Throughput drug screen in 47 multiple myeloma cell lines against the NCATS MIPE library collection: KMS12PE_JCRB cell viability assay (AID 1918972). Further: nearly all actives have a fitted effect of over 30% in size. The method, boiled down:
as §3

Test [11] in a line: Quantitative High-Throughput drug screen in 47 multiple myeloma cell lines against the NCATS MIPE library collection: KMS20_JCRB cell viability assay (AID 1918973). Further: nearly all actives have a fitted effect of over 45% in size. The method, boiled down: as §2
Test [12] can be described thus: Quantitative High-Throughput drug screen in 47 multiple myeloma cell lines against the NCATS MIPE library collection: KMS21BM_JCRB cell viability assay (AID 1918974). To be noted: ATP luminescence, 48 h; viability: at 45.8 µM (top of the series). An outline of the steps:
as §2

Test [13] is described as follows: Quantitative High-Throughput drug screen in 47 multiple myeloma cell lines against the NCATS MIPE library collection: KMS26_JCRB cell viability assay (AID 1918975). Further: nearly all actives have a fitted effect of over 45% in size. The method, boiled down:
as §4

Test [14] is described as follows: Quantitative High-Throughput drug screen in 47 multiple myeloma cell lines against the NCATS MIPE library collection: MMM1_PLB cell viability assay (AID 1918976). Further: nearly all actives have a fitted effect of over 35% in size. An outline of the steps: (§5)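 Inhibition of viability over 48 h was scored by ATP content (CellTiter-Glo) in 500-cell wells. Zero and full viability were defined by media-only and DMSO-only wells.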
Test [15] can be described thus: Quantitative High-Throughput drug screen in 47 multiple myeloma cell lines against the NCATS MIPE library collection: MOLP8_DSMZ cell viability assay (AID 1918977). Further: nearly all actives have a fitted effect of over 45% in size. An outline of the steps: as §5
Test [16] is described as follows: Quantitative High-Throughput drug screen in 47 multiple myeloma cell lines against the NCATS MIPE library collection: NCIH929_DSMZ cell viability assay (AID 1918978). Further: nearly all actives have a fitted effect of over 35% in size. An outline of the steps:
as §5

A short description of test [17]: Quantitative High-Throughput drug screen in 47 multiple myeloma cell lines against the NCATS MIPE library collection: OCIMY1_PLB cell viability assay (AID 1918979). Further: nearly all actives have a fitted effect of over 35% in size. An outline of the steps:
as §5

Test [18] can be described thus: Quantitative High-Throughput drug screen in 47 multiple myeloma cell lines against the NCATS MIPE library collection: H1112_PLB cell viability assay (AID 1918967; further: nearly all actives have a fitted effect of over 30% in size). The method, boiled down:
as §2

Results filed as inconclusive are left out. A number with no mark means an inactive call. The source made the active and inactive calls. The call rests on the fitted dose curve; in most records, active means well fitted curve in the direction sought with a large enough effect; inconclusive means small, poorly fitted or top-dose-only effect, or another doubt; inactive means no such curve, though single readings can be large; an effect the other way counts as inactive or inconclusive. Positions of bridges follow the written chain, without caps; N, C: chain ends. Non-standard residues stand in square brackets, D forms with d. Residues, ends and D or L forms follow the SMILES beside them. ξ: configuration not given here. *: point of attachment. Octanoyl(6-Me) = CCC(C)CCCCC(=O)*; ξThr(3R) = C[C@@H](O)C(N)C(=O)O; dDab = NCC[C@@H](N)C(=O)O; Dab = NCC[C@H](N)C(=O)O
Potency means the concentration at half of the fitted maximal effect.

With `Nc1ccc(C(=O)Nc2cccc(-c3nc(N4CCOCC4)c4oc5ncccc5c4n3)c2)cn1`, the Potency in test [1] was 6.62 µM (active); in test [2] it was 0.418 µM (active); in test [3], 4.18 µM (active); in test [4], 5.26 µM (active); in [5] it was 3.32 µM (active); in [6] it was 5.26 µM (active). For the same compound, the Potency in [7] was 2.35 µM (active); in test [8], 6.62 µM (active); in test [9], 23.5 µM (active); in test [10], 2.64 µM (active); in [11], 1.48 µM (active); in [12], 10.5 µM (active). Further, the Potency in test [13] is 2.35 µM (active); in test [14], 16.6 µM (active); in test [15] it was 20.9 µM (active); in test [16], 2.64 µM (active); in test [17] it was 16.6 µM (active).
With `C=C[C@@H]1CN2CCC1C[C@H]2[C@H](O)c1ccnc2ccc(OC)cc12` (stereo partly specified), the Potency entry in test [1], in test [2], in test [3], in [8], in test [9] and in test [15] was “inactive” each time. Also, the Potency result in test [16] and in [17] was “inactive” each time.
As for `C[N+](C)([O-])CCNc1ccc(NCC[N+](C)(C)[O-])c2c1C(=O)c1c(O)ccc(O)c1C2=O`, the Potency entry in test [1], in test [2], in test [3], in test [18], in test [8] and in test [10] was “inactive” in each case. Moreover, the Potency result in test [12] and in test [17] was “inactive” throughout. Also, the results for the Potency in test [5] and in test [9] were 16.6 µM (active) and 18.7 µM (active), respectively.
With `Cc1cc(O)c2c(c1)C(=O)c1cccc(O)c1C2=O`, the Potency result in test [1], in test [2], in test [3], in [5], in [6] and in [18] was “inactive” each time. Moreover, the Potency result in [8], in test [13], in test [15], in test [16] and in [17] was “inactive” in each case.
Regarding `CCC(C)CCCCC(=O)N[C@@H](CCN)C(=O)NC(C(=O)N[C@H](CCN)C(=O)N[C@@H]1CCNC(=O)C([C@@H](C)O)NC(=O)[C@@H](CCN)NC(=O)[C@@H](CCN)NC(=O)[C@@H](CC(C)C)NC(=O)[C@H](Cc2ccccc2)NC(=O)[C@H](CCN)NC1=O)[C@@H](C)O` (stereo partly drawn) ({Octanoyl(6-Me)}-[Dab][ξThr(3R)][dDab][dDab][Dab]F[dL][dDab][dDab][ξThr(3R)]; lactam 4-C), the Potency result in [1], in test [2], in [3], in test [4], in [18] and in test [8] was “inactive” in each case. Also, the Potency result in test [10], in [11], in test [15], in test [16] and in [17] was “inactive” throughout.
On to `C[C@H](O)[C@@H]1C(=O)N2C(C(=O)O)=C(S[C@@H]3CN[C@H](CNS(N)(=O)=O)C3)[C@@H](C)[C@@H]12`, for which the Potency result in test [1], in test [2], in test [3], in [4], in test [18] and in test [8] was “inactive” in each case. Further, the Potency entry in test [10], in test [11], in [13], in [16] and in test [17] was “inactive” each time.
In the case of `COC(=O)C1C2CC3c4[nH]c5cc(OC)ccc5c4CCN3CC2CC(OC(=O)c2cc(OC)c(OC)c(OC)c2)C1OC` (stereo unspecified), the Potency in [1] is 23.5 µM (active); in test [2], 20.9 µM (active); in test [3], 26.4 µM (active); in test [18], 16.6 µM (active); in [7] it was 23.5 µM (active); in test [10] it was 18.7 µM (active). Also, the Potency in [14] is 20.9 µM (active). Moreover, the Potency result in [13] was “inactive”.
